Bioassay records from PubChem BioAssay.
Shown is part of a subset that was picked to be rich in hits.
DT40 TDP1 CPT: qHTS for Inhibitors of human tyrosyl-DNA phosphodiesterase 1 (TDP1): qHTS in cells in presence of CPT; chicken DT40 Tdp1-/-;hTDP1 cells + 20 nM CPT, ATP luminescence, 48 h; Potency, µM (highest dose often 46.2 µM), usual class: inhibitors; 420,000 compounds, 12% hits; AID 686979, 2013; further: nearly all actives have a fitted effect of over 55% in size
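Chicken DT40 Tdp1-/- cells stably complemented with human TDP1 were seeded at 400 cells/well in medium containing 20 nM camptothecin, exposed to pin-transferred compounds, and grown at 37 °C for at least 48 hr. Viability was read as ATP luminescence.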
HT1080 IDH1KD tx: qHTS for induction of synthetic lethality in tumor cells producing 2HG: qHTS for the HT-1080-IDH1KD cell line; HT-1080 IDH1 knockdown viability, ATP luminescence, 48 h; Potency, µM (doses to about 46.1 µM), usual class: cytotoxic; 360,000 compounds, 2% hits
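HT-1080-IDH1KD cells (IDH1 knocked down), 750/well in RPMI with 5% FBS, treated with compound 48 h at 37 degrees C. Viability by CellTiter-Glo luminescence, normalised to DMSO and no-cell wells; concentration-response curves classed.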
HT1080NT lethal: qHTS for induction of synthetic lethality in tumor cells producing 2HG: qHTS for the HT-1080-NT fibrosarcoma cell line. 360,000 compounds, 1.6% hits. Potency, µM (titrated, usually from 46.1 µM), usual class: cytotoxic. AID 686970, 2013. HT-1080-NT fibrosarcoma viability, CellTiter-Glo ATP luminescence, 48 h;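 further: NT is the 2HG producing partner of a matched IDH1 knockdown line; nearly all actives have a fitted effect of over 55% in size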
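Compounds were tested in concentration-response format on HT-1080-NT cells for 48 hours at 37 degrees C. Cell viability came from CellTiter-Glo luminescence; curves were classified by r2, response magnitude and activity.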
DT40 TDP1 no CPT: qHTS for Inhibitors of human tyrosyl-DNA phosphodiesterase 1 (TDP1): qHTS in cells in absence of CPT. 420,000 compounds, 15% hits. Potency, µM (series often up to 46.2 µM), actives largely listed as inhibitors. DT40 Tdp1-/- hTDP1 cells, no CPT, ATP luminescence, 48 h; further: nearly all actives have a fitted effect of over 55% in size
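No-CPT arm: Tdp1-/-;hTDP1 DT40 cells (400/well) plus compounds, incubated ≥48 hr at 37 °C. Readout CellTiter-Glo luminescence.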
12-LOX inh: Primary qHTS assay for inhibitors of human arachidonate 12S-lipoxygenase (ALOX12): Round 2 | 580,000 compounds, 1.1% hits | Potency, µM (series often up to 108 µM), most hits filed as inhibitors | AID 1671190, 2021 | Polyunsaturated fatty acid lipoxygenase ALOX12 (Homo sapiens), P18054 | purified 12hLO, xylenol orange hydroperoxide absorbance
Target sequence (P18054 whole entry, looked up): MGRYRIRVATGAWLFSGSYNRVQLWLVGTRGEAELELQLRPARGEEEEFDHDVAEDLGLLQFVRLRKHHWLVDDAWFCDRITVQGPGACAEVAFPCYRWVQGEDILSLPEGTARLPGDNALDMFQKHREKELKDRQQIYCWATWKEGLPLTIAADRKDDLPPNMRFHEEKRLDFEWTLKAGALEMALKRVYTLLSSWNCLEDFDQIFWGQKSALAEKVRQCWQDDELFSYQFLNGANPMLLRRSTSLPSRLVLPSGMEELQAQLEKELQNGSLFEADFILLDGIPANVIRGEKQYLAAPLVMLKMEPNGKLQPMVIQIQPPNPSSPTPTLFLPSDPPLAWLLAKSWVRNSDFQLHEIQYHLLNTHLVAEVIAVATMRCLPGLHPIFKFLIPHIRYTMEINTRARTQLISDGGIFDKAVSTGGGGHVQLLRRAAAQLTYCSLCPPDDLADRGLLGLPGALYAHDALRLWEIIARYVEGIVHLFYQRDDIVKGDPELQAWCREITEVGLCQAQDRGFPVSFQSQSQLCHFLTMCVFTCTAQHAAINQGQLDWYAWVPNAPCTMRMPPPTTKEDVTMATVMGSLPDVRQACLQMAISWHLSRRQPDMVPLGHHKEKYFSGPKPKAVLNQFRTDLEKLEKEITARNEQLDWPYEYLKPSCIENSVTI
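Purified human 12hLO at 150 nM in 25 mM Hepes, 0.01% Triton X-100, pH 7.0, preincubated 15 min at room temperature with compound. Reaction started with 40 uM arachidonic acid, 30 min at room temperature. Hydroperoxide measured by Fe-xylenol orange, 573/405 nm absorbance ratio.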
IL-1B inflam inh: qHTS for Inhibitors of Inflammasome Signaling: IL-1-beta AlphaLISA Primary Screen; activity change, % at 57.5 µM; 360,000 compounds, 4.7% hits; THP-1 LPS/ATP IL-1B secretion, AlphaLISA, 16 h; hits give low values; in the data active means activity change below about -50%; inconclusive means mostly about -30% to -49%
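THP-1 cells pretreated 1 hr with compounds (up to 57.5 uM final), then stimulated with LPS (250 ng/mL final) plus ATP (1.25 mM final); secreted IL-1B measured by AlphaLISA after 16 hr, decreased signal indicating inhibition.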
Numbers stand for hits; . = inactive; ? = inconclusive; / = no result shown; [ ] = dose if it differs, or a comment. Unless noted, the call rests on the fitted dose curve; in most records, active means well fitted curve in the direction sought with a large enough effect; inconclusive means small, poorly fitted or top-dose-only effect, or another doubt; inactive means no such curve, though single readings can be large; an effect the other way counts as inactive or inconclusive.

SMILES	DT40 TDP1 CPT	HT1080 IDH1KD tx	HT1080NT lethal	DT40 TDP1 no CPT	12-LOX inh	IL-1B inflam inh
COc1cc2nc(CCNCc3ccccc3)nc(NC3CCN(C)CC3)c2cc1OC	5.6µM	?	?	5µM	/	/
Nc1ccc2c(c1)C(=O)c1cc(Cl)c(Cl)cc1-2	.	.	.	.	.	.
CCOC(=O)c1c(C)[nH]c(-c2csc(N)n2)c1C	.	4.61µM	6.51µM	?	?	.
O=C(CN1C(=O)NC(c2ccc(Cl)cc2)C2=C1COC2=O)Nc1ccc(Br)cc1F (centres undefined)	/	/	/	/	4.5µM	/
COc1cccc(CNC(=O)CCc2cn(Cc3ccccc3Cl)c3ccccc23)c1	?	/	/	18.4µM	.	/
COc1ccc(CNCc2cc(C)c(OC)cc2C)c(OC)c1	14.6µM	?	?	11.6µM	?	-63.0
CCOc1ccc(NC(=O)c2cc(-c3ccc[nH]3)n[nH]2)cc1	/	/	/	/	.	/
C[C@H](NC(=O)c1ccco1)C(=O)Nc1nc(-c2ccccn2)cs1	?	.	.	13µM	.	.
CC(=O)c1ccc(NC(=O)CSc2nc(N3CCOCC3)c3c(c2C#N)CC(C)(C)OC3)cc1	/	/	/	/	.	/
CCCCCn1nc(C(=O)NCC(=O)Nc2cccc(C)c2C)c2ccccc2c1=O	/	/	/	/	.	/
N#Cc1nc(-c2cccs2)oc1N1CCN(C(=O)c2ccccc2)CC1	/	/	/	/	.	/
Cc1ccc2c(c1)-c1ccccc1C2=Nc1cccc2ccccc12	/	/	/	/	.	/
Cc1cnc(NC(=O)CSc2nnc(Cc3ccccc3)o2)s1	?	4.5µM	4.5µM	?	.	.
COc1ccc(-c2nnc(SCC(=O)N(Cc3ccccc3)C(C)(C)C)o2)cc1OC	23µM	.	.	13µM	.	?
CC[C@]12c3[nH]c4cc(-c5ccco5)ccc4c3CCN1C(=O)[C@@H](CC(=O)NCCCN(C)C)C[C@@H]2C(=O)N1CCN(C(=O)c2ccco2)CC1	.	.	.	.	?	.
CCOc1ccc(S(=O)(=O)Nc2ccc3oc(C)c(C(=O)OCCOC)c3c2)cc1	1.8µM	/	/	1.5µM	?	/
COc1ccc(-c2nn(-c3ccccc3)cc2CN2CCCC(C#N)C2)c(F)c1 (centres undefined)	/	/	/	/	.	/
CCc1ccccc1NC(=O)NCc1ccc2c(c1)CCN2C(=O)c1ccccc1	?	/	/	23µM	.	/
CCCCC(=O)N/N=C/c1ccc(-c2ccc([N+](=O)[O-])cc2)o1	?	.	.	16µM	.	.
Nc1ccc(C(=O)Nc2ccc(NC(=O)c3ccco3)c(O)c2)cc1	?	.	.	16µM	.	.
CCC(=O)NCCNC(=O)c1nc2ccccc2c(=O)[nH]1	/	/	/	/	.	/
Cc1ccccc1CS(=O)Cc1ccc(F)cc1 (centres undefined)	/	/	/	/	.	/
Cc1nnc([C@@H]2CC(F)(F)CN2C(=O)c2ccc3ncccc3c2)o1	/	/	/	/	.	/
O=C(CSc1nc2ccc(Cl)cc2[nH]1)N1N=C(c2cccs2)CC1c1ccco1 (centres undefined)	/	/	/	/	18µM	/
O=C(COC(=O)C1(c2ccc(Cl)cc2)CCCC1)Nc1cc([N+](=O)[O-])ccc1Cl	/	/	/	/	.	/
SMILES	DT40 TDP1 CPT	HT1080 IDH1KD tx	HT1080NT lethal	DT40 TDP1 no CPT	12-LOX inh	IL-1B inflam inh
COc1ccccc1NC(=O)C1=C(C)Nc2c(C(=O)Nc3ccc(F)cc3)cnn2C1c1cccc([N+](=O)[O-])c1 (centres undefined)	?	/	/	23µM	.	/
O=c1c(Cl)c(Cl)cnn1-c1ccccc1	2.9µM	4.6µM	4.1µM	3.3µM	.	-99
COCC1CN(C(C)=O)CC12CCN(S(=O)(=O)c1cc(C)ccc1C)CC2 (centres undefined)	/	/	/	/	.	/
COc1cccc(C(=O)Nc2cc([N+](=O)[O-])ccc2N2CCN(C)CC2)c1	?	?	.	.	.	.
O=C(Nc1cccc(C(=O)OCc2cc(=O)n3c4c(sc3n2)CCCC4)c1)c1ccccc1	?	/	/	16µM	.	/
CC(=O)C1=C(OC(=O)c2ccccc2)c2ccccc2S(=O)(=O)N1C(C)C	/	/	/	/	.	/
O=C(NC1CCCN(c2nc3ncccc3o2)C1)c1ccccc1Cl (centres undefined)	/	/	/	/	.	/
Cc1ccc(S(=O)(=O)N2CCN(C(=O)c3cc(S(=O)(=O)N4CCOCC4)ccc3Cl)CC2)c(C)c1	18µM	.	.	16µM	.	.
COc1cc(-c2nc3cnccn3c2NC(C)(C)CC(C)(C)C)ccc1O	?	.	.	?	?	.
COc1ccc(-c2cccc(NS(=O)(=O)c3cccc([N+](=O)[O-])c3)c2)nn1	?	.	.	26µM	?	.
Cc1cccc(N2CCN(C3=NC(=O)/C(=C\c4cn[nH]c4-c4ccccc4)S3)CC2)c1	6.51µM	.	.	2.06µM	.	.
CCCn1nc(C)cc1CN(C)C(=O)[C@@H]1CN(C(C)=O)C[C@H]1c1nc(C)no1	/	/	/	/	.	/
Cc1ccc(-n2c(C)cc(/C=C3/C(=N)N4C(c5ccccc5)=CSC4=NC3=O)c2C)cc1	?	.	.	23µM	.	.
O=[N+]([O-])c1ccc(N2CCN(C(=S)NCc3ccc(Cl)cc3)CC2)cc1	5.8µM	?	?	3.66µM	.	/
CCCNC(=O)NC(=O)CSc1nc(NC2CC2)c2ccccc2n1	/	/	/	/	.	/
CCc1c(C)nc2c(Br)cccc2c1Cl	/	/	/	/	.	/
COc1ccc(OCCN(C)C(=O)c2nn(C)c(=O)c3ccccc23)cc1	/	/	/	/	.	/
OC1(c2csc(CN3CCN(c4ccccn4)CC3)n2)CCN(C2CCCC2)CC1	/	/	/	/	.	/
Cc1ccccc1CC(=O)N1CCC2(CC1)N=C(c1cccc(Br)c1)NO2	/	/	/	/	.	/
N#Cc1nc(-c2ccco2)oc1N1CCC(C(=O)N2CCC(CCN3CCOCC3)CC2)CC1	/	/	/	/	.	/
COc1cc2c(cc1OC)C(c1cc(Br)ccc1F)N(C(=O)CCl)CC2 (centres undefined)	1.46µM	20.6µM	20.6µM	1.64µM	15.8µM	-71.3
CCOC(=O)C1=C(CN2CCN(C(=O)OCC)CC2)NC(=O)NC1c1ccc(OC)c(COC)c1 (centres undefined)	/	/	/	/	.	/
CCN(CC)C(=O)N1CCCCCCNC(=O)[C@@H]2C[C@@H](c3nc(-c4cccnc4)no3)C[C@@H]21	/	/	/	/	.	/
CCSc1cc(C)nc2ncnn12	.	.	.	.	.	.
N#CC(=Cc1ccc(O)c(O)c1)C(=O)NCc1ccccc1	?	/	/	?	.	/
COc1cc(OC)c(NC(=O)CCc2nc(C3=CCN(Cc4cccc(Cl)c4)CC3)no2)cc1Cl	23µM	/	/	8.2µM	.	/
